Experimental data from PubChem BioAssay AID1508600 (Functional Genomics Laboratory (NCATS/FGL), 2020).
Screen size: about 53,000 sequences; about 3,700 (7%) were called active. The full list was thinned out, with actives kept by preference. Unmarked numbers belong to inactive results.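 Rule for the calls: active = gene knockdowns whose robust z-score for IL-1 alpha signal is at least 2 or at most -2, so actives lie on both sides; inactive = the rest.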

Experiment: Components of the Cytosolic LPS Sensing Pathway: Gene Identification via Genome-wide siRNA Screen;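 note: robust z of the log signal after scaling to non-targeting control siRNA wells of the plate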
Settings: RAW264.7 macrophages, IL-1a HTRF, actives lie on both sides, screened at 100 nM (by protocol), cells primed 5 h with Pam3CSK4 first
How it was run: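 Using IL-1a HTRF as read-out, the screen measured release from RAW264.7 cells after 48h siRNA knockdown (100 nM), 5 h Pam3CSK4 priming and 24 h cytosolic LipidA. Values were expressed relative to negative-control wells as robust z-scores.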

| Sequence | z-score |
| --- | --- |
| GGAGAAGGCAACUUCUGUUTT against Zfp641 | 0.19 |
| GGUUCGUGUGGUUUAACAUTT against Afg3l1 | 1.55 |
| CGUACCACACGAUGAAUAGTT against Pou4f1 | -0.525 |
| GGUGUCAGAGGUAUUUUCATT against Bik | -0.0455 |
| GGGUGACAGGUUGAUCUCATT against Tcn2 | -2.11 (active) |
| GGUGUUCUGUAUCUUGUUCTT against Ndn | 0.572 |
| GGCUUCCUAUCUGAUUACUTT against Acsl4 | 0.498 |
| GGAAUCGGUGUAUUCGUUUTT against Sectm1b | 0.593 |
| GGCCUUGUAAAUUAUGCAUTT against Klhl23 | 0.61 |
| GGACAAUUGGGCCAAACUGTT against Mpv17 | 0.103 |
| GCCAGACACUUAAUCCCGUTT against Unc13d | 0.147 |
| GCUGCUCGUUAAAGCCGGATT against Ankrd6 | 2.92 (active) |
| GGCAUAAACCACUUCCAGCTT against Dedd2 | 0.342 |
| CCAAACCAGUGGAGUCCAUTT against Slc7a14 | -2.26 (active) |
| GCCGUCUUGUGUGUAUCAATT against Olfr1342 | -0.186 |
| GGAGUUAUUAACUGAAGAGTT against Cyp2c55 | 0.0702 |
| GCUCAGAGCAUGUUGGUGGTT against Dstyk | -0.805 |
| GCUAUGACUCCAACAUGCGTT against Jaml | 0.0115 |
| GCUGAUCCACGACUACUUGTT against Rab10os | 1.24 |
| CCCUUGCCUCAAAGAUCUUTT against Tex48 | 0.633 |
| GCCAAAGUAGUUGAACCUUTT against Cibar1 | -0.48 |
| GCGGUCUGUGGUCUUAAAUTT against She | -0.449 |

| Sequence | z-score |
| --- | --- |
| CGUAGCACUUCUUCUCUUATT against Dync1li2 | 0.484 |
| GCCGUCACAAGAACUGAACTT against Apon | -0.24 |
| GCUCAUGUCAGGAGAGAGUTT against Ocel1 | -2.41 (active) |
| GGCACUGCCAUUAACAAAATT against Nrip1 | 0.0122 |
| CGUUUGCUCUAAAGCCAGGTT against Smagp | 0.886 |
| GGAUUAGUGCAGGAAUCAATT against Rel | 0.922 |
| GCAGCUUGCUUGAUUCAAGTT against Iqcb1 | 0.424 |
| GGUUGGUAGGCUUUGGUGUTT against Notum | 0.657 |
| GGUAUUGAUGCCAAAUUAATT against Plekha5 | 1.38 |
| GCCCUACCUUGAAUCCCAUTT against Olfr532 | -1.75 |
| GGGAUCAGGCCAUUUCCAUTT against Vav2 | 2.26 (active) |
| GCACAGAAAUAUUAAAGUCTT against Foxp4 | -1.7 |
| CGACUGGAAAAAGAUUGGGTT against Ttf1 | -0.219 |
| GGCGGCCUUAGUAGAUAUCTT against Acsl4 | 0.677 |
| GGCUGACCUUCUGUGCUGATT against Olfr876 | -0.98 |
| GGAAGACUUUGGCUUUGAATT against Tfpt | -0.165 |
| GCACAUUCAGAUGAGGACUTT against Rnf6 | -1.05 |
| GGAAGCAAGUAUCCCGAAUTT against Snhg11 | -2.58 (active) |
| GUCUACCAGAUCCUUCCCUTT against H2-Q8 | -2.25 (active) |
| GGAACUGAAAUUCAGUUGGTT against Azin1 | 0.218 |
| GGAAACAACAACAAAUACATT against C1ql3 | 1.52 |
| CCUGGAUACCUUCAACUAUTT against Galnt14 | -0.209 |

| Sequence | z-score |
| --- | --- |
| CGCAAGUAUUUCCACCAUATT against Clk4 | -0.41 |
| GGUUAGCAGGGACCUAAUGTT against Zfp94 | 2.57 (active) |
| GUUCAAGACGGAGAAGAGGTT against Gpr27 | 3.03 (active) |
| GUACGUCAAGAGCCUGCGUTT against Fam110a | -2.65 (active) |
| GCUCCUACAAAACAUCCGATT against A130079P16Rik | -2.12 (active) |
| GGCAUCGAGAUUUAAUUGATT against Usp27x | -0.179 |
| CCUACUUGGGAAAGUUCGCTT against Egr3 | 1.5 |
| GGAGAUCCUAGGCUUGAACTT against Vsx2 | 0.279 |
| GCAUCAUGAGUCCCAUUCUTT against Olfr385 | -0.276 |
| GGAACAAGAGAGGACAAGUTT against Papss2 | 0.555 |
| GGUCAUAGAUGAGCUUAGUTT against Appl1 | -0.763 |
| GCACCUGAAGACUAAUGUUTT against Gcnt2 | 0.509 |
| GCGAUGCUGGCAAGUAUGUTT against Robo1 | 0.45 |
| GGACAGCUCUCUCCAUACATT against Tlr9 | 0.653 |
| AUCUAUUCGAAUCAGGAAGTT against Epsti1 | -0.102 |
| GGUGGAGAAGAGUUUCUGCTT against Gpr132 | 0.375 |
| GGAAACUACAAAUUUGGCATT against Krtap6-2 | 0.195 |
| GGGAGAAAAAGGCAUUUUUTT against Them5 | 0.46 |
| GGAGAUAUCCAUCAAUAGUTT against Nbr1 | 0.874 |
| GGUAAAACCCAAUAGUAACTT against Gclm | 0.45 |
| GCUUAUAUGGCCUGAGAGATT against Tmem199 | -0.74 |
| GCAACAUUGGAUGUACUCATT against Hdac10 | -2.63 (active) |

| Sequence | z-score |
| --- | --- |
| GCCACUUCCGGUCAACUAUTT against Cog1 | 0.801 |
| GGGAACUGCACAAUACAAATT against Ccdc122 | 1.91 |
| GCUAAUAACUUUUCAGUGATT against Olfr381 | 0.549 |
| CCUACUACAUCCGCUACUGTT against Apba2 | -0.366 |
| CCAAGUGGGAUUUGCCAACTT against Ifi47 | -1.68 |
| GGUUCAGCUGACGUAAAAATT against BC048562 | -2.1 (active) |
| GGCUGGUUGGAAGGAAAAUTT against Ints6l | 2.1 (active) |
| CCUGGUAAAAGACUGGGCUTT against Dnal1 | 1.76 |
| CCAGAUUCCUCUUGGCCGATT against Spryd7 | 0.36 |
| GGAUACCUGAAAAUUGAUATT against Npr1 | -0.667 |
| ACCUUUGUCCUUUUGUUGUTT against Defb15 | 2.01 (active) |
| GCGGGAGUACUACGUCAAUTT against Reps2 | -2.07 (active) |
| GGUCCUUUGAUGCUGACUGTT against Sfrp4 | -2.07 (active) |
| GGCAACUGUGUUCUCACGATT against Ddx58 | -1.22 |
| CGAGAUGUCCCAGAAUCAUTT against Wdr75 | -2.26 (active) |
| GGAAAACCUACCGAAGUUATT against Irf3 | 2.79 (active) |
| GGAAGUCACCAUCAACCAGTT against Krt4 | 0.168 |
| GGAUGAUGAAGUCAAAUUUTT against Slc26a5 | 0.0656 |
| GGCUUCCUCCACUCUUUCCTT against Rhbg | -1.81 |
| GGAAAAGAAGACCUACACCTT against Ppp1r1c | -2.04 (active) |
| GGAUACAUGUGGUGCCAAUTT against Banf1 | -0.529 |
| GGCAUGAAUGAGUUUAUCATT against Vps8 | -1.12 |

| Sequence | z-score |
| --- | --- |
| GGGACACUGUGUCCCUUCUTT against Tmem189 | -0.0937 |
| GGAGAUGAGGUGAAGUGGATT against Acsm4 | -0.213 |
| GCAGAUGCUAACAUAUCCATT against Trim32 | -0.902 |
| GUACCCAAAAUGUUGAUGATT against Olfr979 | 0.794 |
| CGUGGCUAGGUUAUUUAAATT against Htr1d | 1.01 |
| GGCUUGAUUGCAUCUUUAUTT against Ebpl | -0.765 |
| GGAAGAUGCCUUUUCCAAGTT against Syt1 | 0.752 |
| UUAAGGAAAUGUUCUGUUCTT against Olfr426 | 0.797 |
| GCAUAAAGCACCCGGAGAGTT against Zbtb32 | -1.53 |
| CGCUGCUAAGAAUCAUCUATT against Ednrb | 0.287 |
| GCUGCACAAGUGAUAUCCGTT against Trim26 | 0.397 |
| GGAGCAGCUGAGAGAAAAATT against Ccdc144b | -0.413 |
| GCACAACCAAUUACGUGGCTT against Gpnmb | -0.149 |
| GGUGUAGGCUGUCCAAUAATT against Rtel1 | 0.74 |
| GCUCAGGCAAGACUCAUUGTT against Trim45 | -0.57 |
| GGAAGGAACUCAAGAAGACTT against Ifrd1 | 2.13 (active) |
| GCAGAUCCGAAUCAAUGAGTT against Twf2 | 0.504 |
| AUGUGGCAAAACCUUUGCATT against Zfp960 | 0.615 |
| GGUUAUCCGUGGUAACCAUTT against Taok3 | 0.78 |
| CCAUGCUUCCCUUCAACAUTT against Adcy2 | 2.64 (active) |
